From PubChem BioAssay
697 NFkB inh: inhibitors of PMA/ionomycin-induced NF-kB reporter, 697 cells, primary screen, B-cell NF-kB inhibitor project, cell-based, luminescence, uHTS; inhibition, % at 4 µM; 330,000 compounds, 0.33% hits; 697 B-cell NF-kB luciferase reporter, 16 h; AID 435022, 2010; in the data active = inhibition above about 35%
Gli-Sufu antag: Gli-Sufu pathway antagonists, primary screen, luciferase luminescence, Sufu-KO-LIGHT cells, uHTS; Sufu-KO-LIGHT fibroblasts, Gli luciferase reporter luminescence; inhibition, % at 5 µM; 340,000 compounds, 0.74% hits; AID 588413, 2011;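 active = inhibition above about 55%, limit read from the data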
Shn3 inh set2: reduction of Shn3 3'UTR firefly luciferase signal, primary screen, Schnurri-3 inhibitor project, cell-based, Clone20 osteoblasts, set 2; Clone20 osteoblast Shn3 3'UTR firefly luciferase, 24 h; inhibition, % at 12.5 µM; 360,000 compounds, 0.52% hits; AID 588674, 2011;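 active = mean inhibition of at least 75% with every replicate also reaching 75%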
Mdm2 MdmX PPI: inhibitors of human Mdm2-MdmX association, primary screen, cell-based, luminescence, split luciferase, SaOS-2, uHTS | Protein Mdm4 (Homo sapiens) + E3 ubiquitin-protein ligase Mdm2 (Homo sapiens), … | SaOS-2 split-luciferase Mdm2/MdmX complementation | inhibition, % at 8 µM | 330,000 compounds, 3% hits | AID 485346, 2010;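 active = inhibition of at least 50% at 8 µM in the primary screen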
Target sequence (O15151 whole entry, looked up): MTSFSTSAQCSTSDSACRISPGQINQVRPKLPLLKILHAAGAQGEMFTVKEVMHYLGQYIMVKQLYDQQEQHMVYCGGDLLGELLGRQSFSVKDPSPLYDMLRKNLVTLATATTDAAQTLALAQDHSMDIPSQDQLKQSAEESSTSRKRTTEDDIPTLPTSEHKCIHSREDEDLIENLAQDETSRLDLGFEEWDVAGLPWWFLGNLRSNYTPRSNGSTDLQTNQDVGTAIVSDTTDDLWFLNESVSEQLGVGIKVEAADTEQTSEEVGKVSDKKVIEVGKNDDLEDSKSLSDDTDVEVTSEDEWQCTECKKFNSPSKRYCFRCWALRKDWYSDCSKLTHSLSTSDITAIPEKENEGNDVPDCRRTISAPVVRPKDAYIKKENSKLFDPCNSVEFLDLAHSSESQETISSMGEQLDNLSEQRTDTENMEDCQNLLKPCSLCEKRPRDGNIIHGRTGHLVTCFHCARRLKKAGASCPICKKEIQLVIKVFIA
Target sequence (Q00987 whole entry, looked up): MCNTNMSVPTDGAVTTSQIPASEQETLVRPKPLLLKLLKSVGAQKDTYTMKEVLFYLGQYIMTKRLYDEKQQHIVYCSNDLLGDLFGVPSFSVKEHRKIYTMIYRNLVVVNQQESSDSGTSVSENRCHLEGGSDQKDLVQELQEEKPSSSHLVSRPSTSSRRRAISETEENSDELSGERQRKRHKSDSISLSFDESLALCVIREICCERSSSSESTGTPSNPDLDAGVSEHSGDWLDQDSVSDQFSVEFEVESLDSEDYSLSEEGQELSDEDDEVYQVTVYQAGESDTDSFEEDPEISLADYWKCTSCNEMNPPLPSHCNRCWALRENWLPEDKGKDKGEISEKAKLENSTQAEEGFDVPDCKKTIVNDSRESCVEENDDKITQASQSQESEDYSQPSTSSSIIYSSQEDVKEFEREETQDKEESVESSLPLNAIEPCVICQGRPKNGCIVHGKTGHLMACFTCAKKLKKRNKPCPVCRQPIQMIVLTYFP
Jurkat NFkB inh: inhibitors of induced NF-kB luciferase reporter, primary screen, TCR NF-kB activation inhibitor project, cell-based, luminescence, uHTS; Jurkat, PMA/ionomycin-induced NF-kB luciferase reporter; inhibition, % at 4 µM; 330,000 compounds, 0.53% hits; AID 435003, 2010; in the data active = inhibition above about 50%
Jurkat NFkB conf: PMA/ionomycin-induced NF-kB reporter inhibitors, Jurkat retest, confirmation, T-cell NF-kB inhibitor project, cell-based, luminescence, single concentration; shares compounds with Jurkat NFkB inh; Jurkat NF-kB luciferase, 16 h; inhibition, % at 4 µM; 2,700 compounds, 27% hits;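 active = inhibition reaching about 45% at 4 µM in either replicate, limit read from the data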
697 NFkB conf: PMA/ionomycin-induced NF-kB reporter inhibitors, 697 retest, confirmation, B-cell NF-kB inhibitor project, cell-based, luminescence, single concentration | inhibition, % at 4 µM | 697 B-cell NF-kB luciferase, 16 h | AID 449746, 2010 | shares compounds with 697 NFkB inh | 2,000 compounds, 35% hits; in the data active = inhibition mostly above about 28%, no sharp cut-off; inactive = mostly below about 22%
Numbers stand for hits; 0 = inactive; - = not tested or not shown. Only some compounds are listed: those with a hit (about 3.8% of all), similar ones and a draw of the others.

SMILES	697 NFkB inh	Gli-Sufu antag	Shn3 inh set2	Mdm2 MdmX PPI	Jurkat NFkB inh	Jurkat NFkB conf	697 NFkB conf
COc1cc(-c2ccc3cc(OC)c(OC)c(OC)c3c2)cc(OC)c1OC	-	-	0	-	-	-	-
Cc1cc(C)cc(NC(=S)NC2CC3CCC(C2)N3Cc2ccco2)c1 (centres undefined)	0	0	0	0	0	-	-
COC(=O)C1=C(C)N(c2ccc(F)cc2)/C(=C/c2ccc(O)cc2)C1=O	0	0	0	0	0	-	-
O=C(NCC(=O)N1CCCCCCC1)c1ccc(Cl)c(Cl)c1	-	-	0	-	-	-	-
CCN(C(=O)CSc1nnc(C)n1-c1ccccc1)C1CCS(=O)(=O)C1 (centres undefined)	0	0	0	0	0	-	-
CCOC(=O)N1CCN(C(=O)c2ccc3c(c2)N=C(CC)c2cc(C)ccc2S3)CC1	0	0	0	0	0	-	-
Cc1cc2oc(=O)c(CC(=O)NCCCO)c(C)c2c2occ(C(C)(C)C)c12	0	0	0	0	0	-	-
Cc1cn([C@H]2C[C@H](O)[C@@H](CNC(=O)[C@H]3CCC(=O)N3)O2)c(=O)[nH]c1=O	-	-	0	-	-	-	-
CCC(C)N(C(=O)CSc1nnc(NC(C)C)s1)C1CCS(=O)(=O)C1 (centres undefined)	0	0	0	0	0	-	-
COCC(C)NC(=O)c1cc2cccc([N+](=O)[O-])c2[nH]1 (centres undefined)	0	0	0	0	0	-	-
Cc1ccc(/C=C2/CCc3c([nH]c4ccccc34)C2=O)cc1	0	0	0	0	0	0	0
O=[N+]([O-])c1cccc(/C=N/NC2=NCCCCC2)c1	0	0	0	0	0	-	-
CCC(C)NC(=O)c1cc2cc3ccc(OC)cc3nc2s1 (centres undefined)	0	0	0	0	0	0	0
O=C1Nc2cc(C(=O)NCCN3CCCCCC3)ccc2S/C1=C/c1ccccc1F	-	-	0	-	-	-	-
Cc1cccc(-c2cc3nc4c(c(N5CCC6(CC5)OCCO6)n3n2)CCCC4)c1	0	0	0	0	0	-	-
Cc1ccc(NC(=O)c2noc3c2CCCCC3)cc1	0	0	0	0	0	0	-
N#Cc1ncc(-c2ccc3c(c2)OCCOCCOCCOCCO3)nc1C#N	0	0	0	0	0	-	-
C(=N\Nc1ccccc1)/c1nc2ccccc2s1	0	0	0	0	0	-	0
CC(Sc1nc2ccccc2c(=O)n1CC1CCCO1)C(=O)N(C)Cc1ccccc1 (centres undefined)	0	0	0	0	0	-	-
O=C(N/N=C/c1ccsc1)c1cc(-c2cccs2)nc2ccccc12	0	0	0	0	0	-	-
COC(=O)c1c(NC(=O)C(=O)N2CCOCC2)sc2c1CCCC2	0	0	0	0	0	-	-
CCOC(=O)CSc1nc2cc3c(cc2cc1C#N)OCCO3	0	0	0	0	0	0	0
CN(C)c1nc(-c2ccccc2)nc(-c2ccc(Cl)cc2)c1C#N	0	0	0	0	0	-	-
COc1ccccc1-c1cc(C(=O)N/N=C/c2sccc2C)c2ccccc2n1	0	0	0	0	0	-	-
COc1ccc(NC(=O)c2ccco2)cc1NC(=O)c1cccc(F)c1	0	0	0	0	0	-	-
SMILES	697 NFkB inh	Gli-Sufu antag	Shn3 inh set2	Mdm2 MdmX PPI	Jurkat NFkB inh	Jurkat NFkB conf	697 NFkB conf
O=C(Nc1ccc2c(c1)C(=O)NC2=O)c1ccc(Cl)s1	0	0	0	0	0	-	-
COc1cc2nc(NC(=O)c3ccccc3)sc(=O)c2cc1OC	42.6	0	0	0	82.2	89.4	54.2
O=C(Nc1ccc2sccc2c1)c1ccc(Cl)s1	0	0	0	0	0	0	0
O=C(COc1ccccc1)Nc1cccc(-c2nc3cc4ccccc4cc3[nH]2)c1	0	0	0	0	0	0	-
CCn1cc(CN2CCC(n3nccc3NC(=O)CCOc3ccccc3)CC2)cn1	0	0	0	0	0	-	-
CC(C)Oc1cccc(C(=O)Nc2ccc(Br)cc2F)c1	0	0	0	0	0	0	-
COc1ccc(OCC(=O)Nc2cc(S(=O)(=O)N3CCCC3)ccc2Cl)cc1	0	0	0	0	0	-	-
CN1CCN(c2ccc(-c3cccc(NC(=O)COc4ccc(Cl)cc4)c3)nn2)CC1	0	0	0	0	0	0	-
O=C(Nc1ccc2c(c1)OCCO2)c1ccc(Cl)cc1Cl	0	0	0	0	0	0	0
Nc1[nH]n(-c2ccccc2)c(=O)c1N=Nc1ccc2c(c1)OCCO2	0	0	0	0	0	0	0
CCC(=O)NC(c1cccc([N+](=O)[O-])c1)c1c(OC(C)=O)ccc2ccccc12 (centres undefined)	0	0	0	0	0	-	-
Cc1cc(C(=O)NC2CCCc3c2cnn3-c2ccc(C)c(C)c2)n(C)n1 (centres undefined)	49.4	81.2	88.2	0	62.2	79.7	102.2
c1ccc2c(c1)CCN(c1ncnc3c1[nH]c1ccccc13)C2	43	79	89	0	50	59	0
Cc1ccc(C(=O)C(C)OC(=O)c2ccccc2[N+](=O)[O-])cc1 (centres undefined)	0	0	0	0	0	-	0
CC1(C)CC(=O)C=C(C(=O)NC2CCCc3c2cnn3-c2cc(F)cc(F)c2)O1 (centres undefined)	0	0	0	0	0	-	-
COc1cccc([C@@H]2Oc3ccc(OC)cc3C(=O)[C@H]2O)c1	0	0	0	0	0	0	-
O=C(Nc1ccc(N2CCN(C(=O)c3ccc(Cl)cc3)CC2)cc1)c1ccc2c(c1)OCCO2	38.6	0	89.0	0	58.4	57.3	0
O=C(c1ccccc1)N1CCN(C(=O)N2CCOCC2)CC1	0	0	0	0	0	-	-
Nc1ncnc2c1ncn2[C@@H]1O[C@H](C(=O)N2CCN(c3ccc(Cl)cn3)CC2)[C@@H](O)[C@H]1O	-	-	0	-	-	-	-
COc1cc(NC(C)CCCN)c2ncccc2c1 (centres undefined)	44.4	0	0	0	64.9	0	37.8
Fc1ccc(NC(=S)N2CCCN(c3ccc(C(F)(F)F)cn3)CC2)c(F)c1	54.2	0	89.4	0	65.8	0	0
O=C(/C=C/c1cnc2ccccc2n1)NC12CC3CC(CC(C3)C1)C2	0	-	0	0	0	0	-
Oc1ccccc1-c1cc(-c2cccc(F)c2)n[nH]1	0	0	0	0	0	0	-
CN1CCN(c2ccc(-c3cccc(NC(=O)COc4ccccc4)c3)nn2)CC1	0	0	0	0	0	0	-
CCC(=O)NC(=S)Nc1ccc(-c2nc3ccccc3s2)cc1	0	0	0	0	0	0	-
